± gives the standard deviation.
test system: MILI (PIWIL2) piRISC loaded with L1MC piRNA (26 nt); assay: pre-steady-state target cleavage rate (min^-1); guide: L1MC piRNA 5'p-UAACUAAAUACUAUGCAAGCUGUAGG; MIWI and MILI are mouse PIWI proteins and EfPiwi is from a freshwater sponge; tags in brackets are library labels; higher = faster piRNA-guided slicing of the target; settings: auxiliary factor: 500 nM mouse GTSF1
Procedure, shortened: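 A transcribed, DNA-blocked target RNA library (0.1 nM) and 1 nM active affinity-purified piRISC bearing one synthetic guide were incubated in HEPES–potassium acetate buffer at 33 °C for 0–8 or 0–960 min, either with or without 500 nM GTSF1 partner protein. Uncleaved targets were sequenced, normalised to depth and to weakly complementary targets, and pooled over three trials, with k3 capped at 0.0001 min^-1. The pre-steady-state cleavage rate was derived with a burst-and-steady-state fit.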

Q: With UCCUGGAUGUGCUUGCAUUGUAUUUAGAUA as the sequence, how does the “pre-steady-state target cleavage rate” value read?
A: Its value is 0.0503 ± 0.009.

Q: UCCUGGAUGUCCUUGCAUAGUAUUUAUGUUA was tested. Which “pre-steady-state target cleavage rate” value did it give?
A: Its value is 0.0185 ± 0.0059.

Q: How did the “pre-steady-state target cleavage rate” value turn out when UCCUGGUACACCUUGCAUAGUAUAUAGUUA was run?
A: Its value is 0.311 ± 0.059.

Q: UCCUGGAUGAGCUUGCUAUAGUAUUUAGUUA was tested. Which “pre-steady-state target cleavage rate” value did it give?
A: The value was 0.00431 ± 0.0032.

Q: How did the “pre-steady-state target cleavage rate” value turn out when UCCUGGAUCAGCUUGCAUAGUUAUUAGUAA was run?
A: The value was 0.00826 ± 0.0047.

Q: With UCCUGGAUCAGCUUGCAUUGAAUUUAGUUA as the sequence, how does the “pre-steady-state target cleavage rate” value read?
A: Its value is 0.0248 ± 0.0084.

Q: UCCUGGUACAGCUAGCAUAGUAUUUACUUA was tested. Which “pre-steady-state target cleavage rate” value did it give?
A: The value was 0.0934 ± 0.023.

Q: UCCUGGAUGUCCUUGCAUAGUAAAUAGUAA was tested. Which “pre-steady-state target cleavage rate” value did it give?
A: The value was 0.00932 ± 0.0037.

Q: Which “pre-steady-state target cleavage rate” value does the source give for UCCUGGAUGUCGUUGCAUAGUAUUAAGUUA here?
A: Its value is 0.142 ± 0.028.

Q: UCCUGGAACAGCUUGGAUAGAAUUUAGUUA was tested. Which “pre-steady-state target cleavage rate” value did it give?
A: Its value is 0.0521 ± 0.013.

Q: With UCCUGGAUGUCGAUGCAUAAUAUUUAGUUA as the sequence, how does the “pre-steady-state target cleavage rate” value read?
A: Its value is 0.0556 ± 0.013.

Q: With UCCUGCUACAGCUUGCAAAGUAUUUACUUA as the sequence, how does the “pre-steady-state target cleavage rate” value read?
A: The value was 0.0653 ± 0.0078.

same assay, conditions: auxiliary factor: none (no GTSF1)

Q: How did the “pre-steady-state target cleavage rate” value turn out when “UCCUGGAUGUCGAACGUAUGUAUUUUCAAA [g6:g11:cont:t1A]” was run?
A: Its value is < 0.0001.

Q: Which “pre-steady-state target cleavage rate” value does the source give for UCCUGGAUGUCGAACCAUAGUCAUUUAGUUA here?
A: The value was < 0.0001.

Q: UCCUGGAUGUCGAUGCAUACUAUUUUGUUA was tested. Which “pre-steady-state target cleavage rate” value did it give?
A: Its value is < 0.0001.

Q: For UCCUGGAUGUCGAACCAUUAGUAUUUAGUUA, which “pre-steady-state target cleavage rate” value is on record?
A: The value was < 0.0001.
